Measurements as given in PubChem BioAssay.
Unmarked numbers belong to inactive results. Entries that show only a call come without a potency. For part of these data: Potency and affinity values are given separately. Activity calls are given as the source filed them. Unless noted, no rule for the calls is given here.

Assays:
[1] = antimalarial activity against Dd2 strain (AID 2302;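 active = growth inhibition above 50% at the single 2 µM test dose, taken to imply half-maximal potency below 2 µM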); details: P. falciparum Dd2 in RBCs, LDH growth readout, 72 h; at 2 µM; stronger effect = higher value
[2] = human hepatoma cell viability loss – ATP luminescence, cytotoxicity control for P. falciparum antimalarial project, primary screen (AID 2303;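 active = inhibition above 50%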); details: HepG2 viability, 24-48 h, at 10 µM, stronger effect = higher value
[3] = molecular target: L-lactate dehydrogenase (Plasmodium falciparum (isolate CDC / Honduras)) (UniProt Q27743); assay: PfLDH activity inhibition – cell lysate, 3D7 strain, counter-screen for P. falciparum growth inhibition project (AID 2304); details: P. falciparum 3D7 crude extract, LDH APAD/NBT absorbance; at 2 µM; stronger effect = higher value
Sequence of L-lactate dehydrogenase (Plasmodium falciparum (isolate CDC / Honduras)) (Q27743 whole entry, looked up): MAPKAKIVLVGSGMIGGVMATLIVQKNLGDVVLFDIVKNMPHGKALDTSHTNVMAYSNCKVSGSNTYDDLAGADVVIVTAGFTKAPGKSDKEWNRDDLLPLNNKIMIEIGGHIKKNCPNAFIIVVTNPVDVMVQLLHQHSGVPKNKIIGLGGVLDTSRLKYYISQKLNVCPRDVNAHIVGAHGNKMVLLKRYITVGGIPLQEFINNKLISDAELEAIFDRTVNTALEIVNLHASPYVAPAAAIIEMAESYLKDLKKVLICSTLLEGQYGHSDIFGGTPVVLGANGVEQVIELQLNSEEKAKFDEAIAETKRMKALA

[4] = inhibition of 3D7 malaria parasite growth – strain 3D7 (AID 2306); details: P. falciparum 3D7 erythrocytic growth, LDH absorbance, 72 h; at 2 µM; stronger effect = higher value
[5] = molecular target: Calcium-dependent protein kinase 1 (Plasmodium falciparum (isolate 3D7)) (UniProt P62344); assay: PfCDPK1 kinase inhibitors, biochemical, TCAMS library (AID 1159585; cut-off not given, nearly all actives have IC50 up to about 0.98 µM;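 also: inhibitors leave more ATP so luminescence rises with inhibition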); details: recombinant PfCDPK1, Kinase-Glo ATP depletion luminescence
Sequence of Calcium-dependent protein kinase 1 (Plasmodium falciparum (isolate 3D7)) (P62344 whole entry, looked up): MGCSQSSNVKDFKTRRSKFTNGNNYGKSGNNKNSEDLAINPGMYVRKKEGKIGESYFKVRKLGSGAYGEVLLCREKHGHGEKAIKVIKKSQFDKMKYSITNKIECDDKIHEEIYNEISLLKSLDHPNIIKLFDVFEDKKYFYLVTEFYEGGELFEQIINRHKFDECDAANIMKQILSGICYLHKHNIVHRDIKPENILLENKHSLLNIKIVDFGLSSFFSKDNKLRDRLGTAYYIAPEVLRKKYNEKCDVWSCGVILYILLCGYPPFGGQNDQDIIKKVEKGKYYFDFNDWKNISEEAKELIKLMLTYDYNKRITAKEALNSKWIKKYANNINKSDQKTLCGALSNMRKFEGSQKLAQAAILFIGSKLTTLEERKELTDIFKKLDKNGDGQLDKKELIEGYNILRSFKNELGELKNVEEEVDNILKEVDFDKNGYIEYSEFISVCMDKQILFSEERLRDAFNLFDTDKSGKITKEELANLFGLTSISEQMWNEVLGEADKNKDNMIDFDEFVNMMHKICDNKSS

[6] = molecular target: Plasmodium falciparum protein kinase 6 (PK6, PF3D7_1337100) (UniProt Q8IDW1); assay: PfPK6 kinase inhibitors, biochemical, TCAMS library (AID 1159586); details: recombinant PfPK6, Kinase-Glo ATP depletion luminescence
Sequence of Plasmodium falciparum protein kinase 6 (PK6, PF3D7_1337100) (Q8IDW1 1-305): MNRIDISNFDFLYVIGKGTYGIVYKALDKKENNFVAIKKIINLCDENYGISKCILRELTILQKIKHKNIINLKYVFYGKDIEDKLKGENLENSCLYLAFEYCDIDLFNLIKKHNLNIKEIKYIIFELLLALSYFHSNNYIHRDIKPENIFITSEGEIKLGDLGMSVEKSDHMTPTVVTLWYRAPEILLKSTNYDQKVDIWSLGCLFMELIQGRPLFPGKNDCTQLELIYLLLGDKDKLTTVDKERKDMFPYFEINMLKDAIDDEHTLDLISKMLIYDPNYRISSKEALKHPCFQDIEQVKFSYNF

[7] = molecular target: Protein kinase 7 (PK7), Plasmodium falciparum 3D7 (PF3D7_0213400) (UniProt Q7YTF7); assay: inhibition of Plasmodium PK7 catalytic activity – biochemical, TCAMS antimalarial set, Kinase-Glo luminescence (AID 1159587); details: recombinant PfPK7, Kinase-Glo ATP depletion luminescence
Sequence of Protein kinase 7 (PK7), Plasmodium falciparum 3D7 (PF3D7_0213400) (Q7YTF7 1-343): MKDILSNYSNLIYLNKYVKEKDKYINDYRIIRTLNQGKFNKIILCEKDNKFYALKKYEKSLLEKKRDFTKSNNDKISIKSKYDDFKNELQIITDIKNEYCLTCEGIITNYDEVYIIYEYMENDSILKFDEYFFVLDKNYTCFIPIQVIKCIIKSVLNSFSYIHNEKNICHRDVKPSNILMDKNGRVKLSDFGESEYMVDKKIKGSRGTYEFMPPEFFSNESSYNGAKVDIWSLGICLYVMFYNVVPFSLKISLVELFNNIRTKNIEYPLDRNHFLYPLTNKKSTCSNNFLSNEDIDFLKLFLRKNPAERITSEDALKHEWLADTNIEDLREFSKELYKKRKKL

[8] = molecular target: Calcium-dependent protein kinase 4 (Plasmodium falciparum (isolate 3D7)) (UniProt Q8IBS5); assay: PfCDPK4 kinase inhibitors, biochemical, TCAMS library (AID 1159588; cut-off not given, nearly all actives have IC50 up to about 0.91 µM); details: recombinant PfCDPK4, Kinase-Glo ATP depletion luminescence
Sequence of Calcium-dependent protein kinase 4 (Plasmodium falciparum (isolate 3D7)) (Q8IBS5 whole entry, looked up): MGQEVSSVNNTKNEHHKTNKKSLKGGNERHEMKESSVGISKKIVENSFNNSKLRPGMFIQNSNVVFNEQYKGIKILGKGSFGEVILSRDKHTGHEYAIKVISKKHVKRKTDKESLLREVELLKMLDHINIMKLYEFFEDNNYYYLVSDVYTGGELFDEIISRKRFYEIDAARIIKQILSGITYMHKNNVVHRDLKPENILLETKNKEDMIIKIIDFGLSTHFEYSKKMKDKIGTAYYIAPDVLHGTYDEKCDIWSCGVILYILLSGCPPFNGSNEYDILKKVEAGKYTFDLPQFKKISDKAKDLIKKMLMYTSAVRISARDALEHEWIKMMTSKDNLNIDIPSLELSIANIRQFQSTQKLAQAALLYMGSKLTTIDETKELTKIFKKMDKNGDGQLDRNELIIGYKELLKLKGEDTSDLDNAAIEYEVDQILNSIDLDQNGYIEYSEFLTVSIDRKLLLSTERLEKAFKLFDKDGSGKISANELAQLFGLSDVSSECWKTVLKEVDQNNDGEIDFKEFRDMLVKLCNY

Row | Structure (SMILES) | growth inhibition [1] | inhibition [2] | inhibition [3] [%] | growth inhibition [4] | outcome [5] | outcome [6] | outcome [7] | outcome [8]
1 | CN(C)Cc1ccc(-c2cc3c(-c4ccc(CN(C)C)cc4)ccnc3[nH]2)cc1 | 96% (active) | 86% (active) | 0 | 100% (active) | inactive | inactive | inactive | inactive
2 | O=C(COc1ccccc1)NC1CCN(c2ccnc3cc(Cl)ccc23)C1 (centres undefined) | 35% | 22% | -5 | 101% (active) | inactive | inactive | inactive | inactive
3 | CC(C)C[C@H](Nc1ccc(C#N)c2ccccc12)C(=O)NC(C)(C)C12CC3CC(CC(C3)C1)C2 | 30% | 19% | -1 | 96% (active) | inactive | inactive | inactive | inactive
4 | CCCOC(=O)C1=C(C)NC2=C(C(=O)CC(c3ccc(OC)c(OC)c3)C2)C1c1cccc(O)c1 (centres undefined) | 99% (active) | -10% | -2 | 100% (active) | inactive | inactive | inactive | inactive
5 | Cc1cccc2[nH]c(-c3ccc(-c4cccc(CN5CCC(CO)CC5)c4)s3)nc12 | 61% (active) | 20% | -8 | 99% (active) | inactive | inactive | inactive | inactive
6 | Cc1cccc2[nH]c(-c3ccc(-c4ccc(NC(=O)C(C)CN5CCN(C)CC5)cc4)s3)nc12 (centres undefined) | 99% (active) | 17% | -2 | 101% (active) | inactive | inactive | inactive | inactive
7 | Nc1nccc2ccc(-c3cccc4ncccc34)cc12 | 94% (active) | 40% | -1 | 98% (active) | inactive | inactive | inactive | inactive
8 | CCc1ccc(NC(=O)c2ccc(CN3CCCN(CC4CCCCC4)CC3)cc2)cc1 | 48% | 48% | 3 | 96% (active) | inactive | inactive | inactive | inactive
9 | O=C1Nc2cccc3c2C1(CCCCN1CCC(c2c(-c4ccc(F)cc4)[nH]c4ccccc24)CC1)CCC3 (centres undefined) | 28% | 25% | -4 | 91% (active) | inactive | inactive | inactive | inactive
10 | Cc1ccc(NC(=O)c2ccc(CN3CCCN(CC4CCCCC4)CC3)cc2)cc1C | 32% | 38% | 3 | 86% (active) | inactive | inactive | inactive | inactive
11 | COc1cc(C(=O)N2[C@@H](c3nccs3)[C@@H](C(=O)N(OC)C(C)c3ccccc3)C[C@@]2(CC(C)C)C(=O)OC(C)(C)C)ccc1C(C)(C)C (some centres undefined) | 92% (active) | 12% | 5 | 92% (active) | inactive | inactive | inactive | inactive
12 | COC(=O)c1ccc(-c2ccc(-c3cccnc3)cc2C)cc1 | 98% (active) | 81% (active) | 3 | 100% (active) | inactive | inactive | inactive | inactive
13 | Nc1ncc(-c2ccc3ncccc3c2)c(N)n1 | -1% | 55% (active) | 2 | 97% (active) | inactive | inactive | inactive | inactive
14 | CC(C)C(=O)n1ncc2c3c(N)nc(N)nc3ccc21 | 3% | 0% | -5 | 87% (active) | inactive | inactive | inactive | inactive
15 | C=CCc1cc(Cc2cnc(N)nc2N)c2ccc(C)nc2c1O | 3% | 51% (active) | 0 | 84% (active) | inactive | inactive | inactive | inactive
16 | Cc1cc(N[C@@H](Cc2ccccc2)C(=O)NCCOc2ccccc2)nc(NCCc2ccc(F)cc2)n1 | 86% (active) | 5% | 1 | 99% (active) | inactive | inactive | inactive | inactive
17 | O=C(NCC1CC1)C1CCN(C(c2ccccc2)c2cc(F)cc(F)c2)CC1 (centres undefined) | 95% (active) | -3% | 9 | 99% (active) | inactive | inactive | inactive | inactive
18 | COc1ccc2nccc(NCC3(O)CCC(NCc4ccc5c(n4)NC(=O)CS5)CC3)c2n1 (centres undefined) | 23% | 16% | 3 | 100% (active) | inactive | inactive | inactive | inactive
